Measurements published in PubChem BioAssay (EPA / NIEHS).
Results filed as inconclusive are left out. The source made the active and inactive calls. How the source made its calls, unless noted: active means hit-call score of the fitted dose curve at least 0.9, where 1 is the maximum; inactive means score below 0.9.

What was measured:
[1] = CCTE_Shafer_MEA_dev_firing_rate_mean: CCTE's Neural Network Formation Assay for Mean Firing Rate, Shafer Lab (AID 2284031);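 further: curve fitted for loss of firing so AC50 reflects decreased mean firing rate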
How it was run: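 Steps: seed rat cortical cells (1.5 x 10^5/well) with laminin on PEI-coated MEA; dose day 0; record DIV 5/7/9/12, full media and compound exchange after DIV 5 and 9 recordings; compute well-mean firing rate AUC.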

[2] = CCTE_Shafer_MEA_dev_per_burst_spike_percent: CCTE's Neural Network Formation Assay for Percent of Spikes in a Burst, Shafer Lab (AID 2284032);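 further: fitted as a decrease in burst spike percentage below DMSO baseline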
How it was run: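 Value is trapezoidal AUC over recordings on days 5, 7, 9 and 12 of the well-mean fraction of spikes falling in single-electrode bursts; rat cortical cultures exposed continuously from plating, treatment renewed DIV 5 and 9, fitted downward against DMSO.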

[3] = CCTE_Shafer_MEA_dev_active_electrodes_number: CCTE's Neural Network Formation Assay for Number of Active Electrodes, Shafer Lab (AID 2284040; active means hit-call score of the fitted dose curve at least 0.9, where 1 is the maximum;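 further: potency for loss of active electrodes versus DMSO so lower counts are hits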)
How it was run: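 Counts electrodes per well firing at least 5 spikes/min, recorded on days 5, 7, 9 and 12 in rat cortical cultures dosed continuously from plating (treatment refreshed DIV 5, 9). Value is the area under the curve over recordings, fitted downward relative to DMSO.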

[4] = CCTE_Shafer_MEA_dev_burst_rate: CCTE's Neural Network Formation Assay for Burst Rate, Shafer Lab (AID 2284042);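 further: potency for loss of burst rate below DMSO control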
How it was run: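 Rat primary cortical cultures on PEI/laminin MEA; compound from plating, re-dosed at DIV 5, 9 media change. Single-electrode bursts/recording length, well mean of active electrodes; AUC over DIV 5–12 recordings; loss-of-signal vs DMSO.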

[5] = CCTE_Shafer_MEA_dev_bursting_electrodes_number: CCTE's Neural Network Formation Assay for Number of Bursting Electrodes, Shafer Lab (AID 2284043; active means hit-call score of the fitted dose curve at least 0.9, where 1 is the maximum;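 further: potency is for loss of bursting electrodes relative to DMSO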)
How it was run: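 Number of electrodes reaching ≥1 burst every 2 min was recorded at DIV 5, 7, 9 and 12 and collapsed as trapezoidal area under the curve. Cultures were rat cortical neurons on MEA plates, dosed continuously from plating with medium and treatment refreshed on DIV 5 and 9.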

[6] = CCTE_Shafer_MEA_dev_per_burst_interspike_interval: CCTE's Neural Network Formation Assay for Burst Interspike Interval, Shafer Lab (AID 2284044);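 further: potency for a decrease of within-burst interspike interval below DMSO level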
How it was run: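 Spontaneous activity of maturing rat cortical networks is recorded on DIV 5, 7, 9 and 12 under chronic compound exposure beginning at plating. Endpoint: burst interspike interval well-mean, collapsed into trapezoidal AUC and fitted in the negative direction relative to DMSO.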

[7] = CCTE_Shafer_MEA_dev_burst_duration_mean: CCTE's Neural Network Formation Assay for Mean Burst Duration, Shafer Lab (AID 2284045);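 further: curve fitted for loss meaning shorter burst duration than DMSO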
How it was run: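 Mean single-electrode burst duration (first to last spike), averaged over bursting electrodes per well, then integrated as area-under-curve across recordings at days 5, 7, 9 and 12. Rat cortical cultures on MEAs, compound present from plating, refreshed at feeds.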

[8] = CCTE_Shafer_MEA_dev_interburst_interval_mean: CCTE's Neural Network Formation Assay for Mean Interburst Interval, Shafer Lab (AID 2284046);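 further: well-mean interburst interval of bursting electrodes as AUC over four recording days; curve fitted for decrease in interburst interval relative to DMSO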
How it was run: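 Rat cortical neurons, 1.5 x 10^5 cells/well, 48-well MEA; compound from day 0 through DIV 12, media and treatment renewed DIV 5/9. Recordings DIV 5, 7, 9, 12; well-mean interburst interval → trapezoidal AUC, loss direction vs DMSO.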

[9] = CCTE_Shafer_MEA_dev_inter_network_spike_interval_mean: CCTE's Neural Network Formation Assay for Mean Inter-network Spike Interval, Shafer Lab (AID 2284047)
How it was run: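 Primary rat cortical neurons on PEI-coated 48-well MEAs (16 electrodes/well) were exposed from plating day 0 to DIV 12, with dosing renewed at DIV 5 and 9. Recordings at DIV 5, 7, 9, 12 were collapsed by trapezoidal AUC, loss-of-signal fit vs DMSO.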

[10] = CCTE_Shafer_MEA_dev_network_spike_peak: CCTE's Neural Network Formation Assay for Mean Number of Electrodes in Network Spike, Shafer Lab (AID 2284049);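 further: fitted for loss of signal meaning fewer electrodes in network spikes than DMSO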
How it was run: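 Rat cortical primary culture, 1.5 x 10^5 cells/well, 48-well MEA (16 electrodes/well). Dosing day 0 through DIV 12, full media/compound exchange DIV 5, 9. AxIS adaptive spike detection; AUC over days 5/7/9/12; loss-of-signal vs DMSO.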

[11] = CCTE_Shafer_MEA_dev_spike_duration_mean: CCTE's Neural Network Formation Assay for Mean Spike Duration, Shafer Lab (AID 2284051);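 further: mean network spike duration pooled as area under curve over DIV 5 to 12 recordings; potency for a decrease in mean network spike duration versus DMSO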
How it was run: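 Rat cortical primary cultures, 48-well MEA (16 electrodes/well); compound from plating, renewed DIV 5, 9. Network spike duration (AxIS adaptive detector) recorded DIV 5/7/9/12, combined as trapezoidal AUC; loss direction vs DMSO.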

[12] = CCTE_Shafer_MEA_dev_network_spike_duration_std: CCTE's Neural Network Formation Assay for Standard Deviation of Network Spike Duration, Shafer Lab (AID 2284052);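 further: hits are decreases in network spike duration SD versus DMSO vehicle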
How it was run: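 Rat cortical cultures, 1.5 x 10^5 cells/well, exposed continuously from plating to DIV 12 with media/compound renewal at DIV 5, 9. Spontaneous activity recorded DIV 5/7/9/12, AxIS adaptive spike detector; AUC across days; negative direction vs DMSO.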

[13] = CCTE_Shafer_MEA_dev_per_network_spike_spike_number_mean: CCTE's Neural Network Formation Assay for Mean Number of Spikes in a Network Spike, Shafer Lab (AID 2284053);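 further: fitted as decrease in spikes per network spike relative to DMSO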
How it was run: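 Rat cortical primary cultures on 48-well MEA; compound from day 0, re-dosed with full media change DIV 5, 9. Recorded DIV 5, 7, 9, 12; spikes in 0.05 s window at network-spike peak ÷ total network spikes; AUC; loss vs DMSO.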

[14] = CCTE_Shafer_MEA_dev_per_network_spike_spike_percent: CCTE's Neural Network Formation Assay for Percent of Spikes in a Network Spike, Shafer Lab (AID 2284054)
How it was run: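 Metric: fraction of spikes falling in a 0.05 s window at network-spike peaks. Recordings were made on days 5, 7, 9 and 12 and collapsed by trapezoidal AUC. Cultures were rat cortical neurons on MEA plates, dosed continuously from plating, re-dosed at media changes.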

[15] = CCTE_Shafer_MEA_dev_LDH: CCTE's Lactate Dehydrogenase Assay for Cytotoxicity in the Neural Network Formation Assay, Shafer Lab (AID 2284068; active means hit-call score of the fitted dose curve at least 0.9, where 1 is the maximum;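 further: exposure for twelve days from plating with re-dosing on DIV 5 and 9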)
How it was run: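 Rat cortical primary neurons, MEA culture; dosing day 0–12, full medium plus compound exchange DIV 5, 9. Read-out: LDH enzyme activity, spectrophotometric. DMSO = negative control/baseline; signal loss → cytotoxicity.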

[16] = CCTE_Shafer_MEA_dev_AB: CCTE's Alamar Blue Assay for Cytotoxicity in the Neural Network Formation Assay, Shafer Lab (AID 2284083; active means hit-call score of the fitted dose curve at least 0.9, where 1 is the maximum;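 further: resazurin reduction fluorescence as viability of cultured neurons; twelve days of exposure from plating with re-dosing on DIV 5 and 9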)
How it was run: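 Rat cortical primary cultures, 1.5 x 10^5 cells/well on MEA; continuous compound exposure over 12 days of network development, re-dosed with full medium change DIV 5 and 9. Alamar Blue fluorescence; loss of signal = cytotoxicity vs DMSO baseline.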

[17] = CCTE_Shafer_MEA_dev_mutual_information_norm: CCTE's Neural Network Formation Assay for Mutual Information Normalization, Shafer Lab (AID 2284091);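 further: mutual information between electrodes summarised as area under curve across four recording days; potency is for a decrease in mutual information relative to DMSO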
How it was run: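 Shared information across electrodes, tracked on days 5, 7, 9 and 12 of network development and collapsed as trapezoidal area under the curve. Rat cortical cultures were treated continuously from plating, with treatment renewed at feeds on DIV 5 and 9; DMSO baseline, negative-direction fit.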

[18] = CCTE_Shafer_MEA_dev_correlation_coefficient_mean: CCTE's Neural Network Formation Assay for Mean Correlation Coefficient, Shafer Lab (AID 2284093);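 further: well mean pairwise spike train correlation integrated as AUC over recording days 5 to 12; potency fitted for loss of correlation relative to DMSO vehicle wells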
How it was run: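 Rat cortical cultures, 1.5 x 10^5 cells/well, dosed from day 0 for 12 days. Spontaneous spikes recorded DIV 5/7/9/12; electrode-pair correlation coefficients averaged, AUC taken. Fit in loss direction vs DMSO.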

[19] = CCTE_Mundy_HCI_Cortical_Synap_Neur_Matur_NeuriteSpotCountPerNeuriteLength: CCTE's Synaptogenesis and Neurite Maturation Assay in rat cortical cells for Neurite Spot Count per Neurite Length, Mundy Lab (AID 2284210)
How it was run: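 Synaptophysin spots per unit neurite length, measured by automated imaging of MAP2/synaptophysin/Hoechst-stained neurons. Cultures from rat cortex received chemical at DIV 7 with media change through DIV 12; glial growth arrested by AraC at DIV 5; DMSO baseline.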

[20] = CCTE_Mundy_HCI_Cortical_NOG_NeuriteLength: CCTE's Neurite Outgrowth Assay in rat cortical cells for Neurite Length, Mundy Lab (AID 2284213);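 further: neurites imaged about 48 to 50 h after chemical exposure began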
How it was run: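 First, rat primary cortical cells were plated and, 2 h later, given test chemical as a 1/10 dilution. Finally, βIII-tubulin immunostaining enabled automated imaging of neurite length.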

[21] = CCTE_Mundy_HCI_Cortical_Synap_Neur_Matur_NeuriteLength: CCTE's Synaptogenesis and Neurite Maturation Assay in rat cortical cells for Neurite Length, Mundy Lab (AID 2284214)
How it was run: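 Cultures of rat primary cortical cells received chemical at DIV 7 and were fixed at DIV 12, after glial arrest with AraC at DIV 5. Neurite length was measured by automated imaging of MAP2 immunofluorescence.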

[22] = CCTE_Mundy_HCI_Cortical_Synap_Neur_Matur_NeuriteSpotCountPerNeuron: CCTE's Synaptogenesis and Neurite Maturation Assay in rat cortical cells for Neurite Spot Count per Neuron Count, Mundy Lab (AID 2284215)
How it was run: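 Developing rat cortical neurons, with glia suppressed by AraC, are exposed to chemicals from DIV 7 to DIV 12. Automated fluorescence imaging of MAP2-labelled neurites and synaptophysin puncta yields a count per neuron, normalised against DMSO wells.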

[23] = CCTE_Mundy_HCI_Cortical_Synap_Neur_Matur_SynapseCount: CCTE's Synaptogenesis and Neurite Maturation Assay in rat cortical cells for Synapse Count, Mundy Lab (AID 2284218)
How it was run: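 Cells were plated, allowed 2 hr to attach, treated with AraC at DIV 5, then exposed to chemicals from DIV 7 until DIV 12. After fixation and MAP2/synaptophysin immunolabelling, synapses per neuron were quantified by automated imaging against DMSO.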

[24] = CCTE_Mundy_HCI_hN2_NOG_NeuriteCount: CCTE's Neurite Outgrowth Assay in human hN2 cells for Neurite Count, Mundy Lab (AID 2284219; active means hit-call score of the fitted dose curve at least 0.9, where 1 is the maximum)
How it was run: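 In this morphology assay, hNP1-derived neurons received test chemical 2 h post-plating and were fixed two days later in warm paraformaldehyde/sucrose containing Hoechst 33342. Neurites, labelled by rabbit anti-βIII-tubulin (1:800) and Alexa Fluor-488 (1:500), were counted automatically.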

[25] = CCTE_Mundy_HCI_hN2_NOG_NeuronCount: CCTE's Neurite Outgrowth Assay in human hN2 cells for Neuron Count, Mundy Lab (AID 2284221; active means hit-call score of the fitted dose curve at least 0.9, where 1 is the maximum)
How it was run: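 Read-out is the number of betaIII-tubulin-positive neurons imaged by automated high-content analysis, with DMSO as negative control.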

[26] = CCTE_Mundy_HCI_Cortical_Synap_Neur_Matur_CellBodySpotCount: CCTE's Synaptogenesis and Neurite Maturation Assay in rat cortical cells for Cell Body Spot Count, Mundy Lab (AID 2284223)
How it was run: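 Chemicals were applied to AraC-treated rat primary cortical cells at DIV 7 and measured at DIV 12. Fixed cells were labelled for MAP2, synaptophysin and nuclei, and high-content imaging gave cell body synaptophysin spot counts per neuron relative to DMSO.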

[27] = CCTE_Mundy_HCI_Cortical_NOG_NeuronCount: CCTE's Neurite Outgrowth Assay in rat cortical cells for Neuron Count, Mundy Lab (AID 2284236; active means hit-call score of the fitted dose curve at least 0.9, where 1 is the maximum;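 further: neurons counted by imaging betaIII-tubulin and Hoechst stained cortical cells; cells exposed to compound for about 48 hours before fixation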)
How it was run: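 Read-out: neuron number by high-content imaging of betaIII-tubulin (Alexa Fluor-488) and Hoechst-labelled rat primary cortical cells.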

[28] = CCTE_Mundy_HCI_hNP1_Casp3_7: CCTE's Caspase-Glo 3/7 Assay in human neuroprogenitor cells for Apoptosis, Mundy Lab (AID 2284240)
How it was run: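 Apoptosis is scored by activated caspase-3/7 luminescence in WA09-derived neural progenitor cells, measured 26.5 h after chemical dosing. Values represent gain of signal relative to DMSO vehicle.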

[29] = CCTE_Mundy_HCI_Cortical_Synap_Neur_Matur_NeuronCount: CCTE's Synaptogenesis and Neurite Maturation Assay in rat cortical cells for Neuron Count, Mundy Lab (AID 2284242; active means hit-call score of the fitted dose curve at least 0.9, where 1 is the maximum;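 further: neuron number from Hoechst nuclei and MAP2 staining by high-content imaging; hits reduce neuron count versus DMSO baseline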)
How it was run: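 Cortical cells from rat are plated, treated with AraC at DIV 5, and exposed to test chemicals with a media change at DIV 7. At DIV 12 they are fixed and immunostained (MAP2, synaptophysin), and imaged neuron counts are compared against DMSO controls.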

Measured: AC50

[CH3][Sn]([CH3])[CH3]
active: [1] 571 nM | [2] 1620 nM | [3] 212 nM | [4] 559 nM | [5] 245 nM | [6] 2330 nM | [7] 992 nM | [8] 2360 nM | [10] 224 nM | [11] 151 nM | [12] 77.3 nM | [13] 222 nM | [14] 221 nM | [15] 174 nM | [16] 1580 nM | [17] 221 nM | [18] 222 nM | [20] 1780 nM | [21] 2410 nM | [22] 1770 nM | [23] 1790 nM | [28] 5000 nM | [29] 1670 nM
inactive: [9] | [19] | [24] | [25] | [26] | [27]
